# Bioassay records as filed in PubChem.
# Bead autofluor: compound fluorescence in toxin protease inhibitor counterscreen; compound autofluorescence counterscreen, microsphere flow cytometry; active compounds read high; fluorescence intensity (test concentration not listed); 3.1% of 360,000 active; AID 624483; in the data active means fluorescence intensity above about 16000; inconclusive means no clear call, values can overlap the other calls
# BoNT-A LC inh2: BoNT/A light chain protease inhibitors, primary screen, biochemical, flow cytometry, MLPCN library | Botulinum neurotoxin type A light chain protease (Clostridium botulinum A str. ATCC 3502) | multiplex microsphere protease substrate cleavage | inhibition, % at 10 µM | 0.17% of 360,000 active; further: plate controls were buffer without enzyme for full effect and enzyme alone for no effect
# Mtb FBA inh: Mtb FBA enzyme inhibitors, primary screen, biochemical, fluorescence, strain H37Rv. Fructose-bisphosphate aldolase (Mycobacterium tuberculosis (strain ATCC 25618 / H37Rv)), …. purified M. tuberculosis FBA, fluorescence read-out. inhibition, % at 1 µM. 2.3% of 360,000 active; in the data active means inhibition above about 27%;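 further: 0% = vehicle and 100% = reference inhibitor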
# Target sequence (P9WQA3 whole entry, looked up): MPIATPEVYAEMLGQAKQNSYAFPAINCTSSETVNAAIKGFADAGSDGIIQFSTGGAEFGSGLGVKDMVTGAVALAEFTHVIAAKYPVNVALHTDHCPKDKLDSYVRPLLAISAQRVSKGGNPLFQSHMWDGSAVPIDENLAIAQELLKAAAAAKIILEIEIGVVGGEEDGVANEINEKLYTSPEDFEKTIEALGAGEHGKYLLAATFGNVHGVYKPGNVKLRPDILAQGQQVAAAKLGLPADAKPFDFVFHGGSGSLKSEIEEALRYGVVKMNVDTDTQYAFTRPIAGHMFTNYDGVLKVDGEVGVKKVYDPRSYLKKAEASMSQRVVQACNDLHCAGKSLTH
# GDH-TPI counter-1: GDH-TPI coupling enzyme inhibitors, primary screen, artefact control for M. tuberculosis FBA inhibitor project, biochemical, absorbance, full deck | GDH-TPI coupled enzyme counterscreen, NADH absorbance | inhibition, % at 4.8 µM | 1.2% of 360,000 active | AID 588335, 2011; in the data active means inhibition above about 30%;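 further: 0% = DMSO wells and 100% = wells lacking the enzyme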
# BoNT-F LC inh: BoNT/F light chain protease inhibitors, primary screen, biochemical, flow cytometry, MLPCN library; AID 588497, 2011; Multiplex microsphere protease cleavage assay; 0.22% of 360,000 active; inhibition, % at 10 µM; in the data active means inhibition above about 35%, passing the limit was not always enough; inconclusive means no clear call, values can overlap the other calls; further: plate controls were buffer without enzyme for full effect and enzyme alone for no effect
# Anthrax LF prot: Bacillus anthracis LF protease inhibitors, primary screen, biochemical, multiplex microsphere, MLPCN library; Lethal factor (Bacillus anthracis), P15917; AID 588501, 2011; inhibition, % at 10 µM; multiplex microsphere protease cleavage assay; 0.12% of 360,000 active; further: plate controls were buffer without enzyme for full effect and enzyme alone for no effect
# Mtb FBA confirm: M. tuberculosis aldolase blockers, biochemical, fluorescence, strain H37Rv, confirmation; shares compounds with Mtb FBA inh; purified M. tuberculosis FBA, fluorescence read-out; inhibition, % at 1 µM; 78% of 5,600 active; AID 651616, 2012; in the data active means inhibition above about 27%;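 further: 0% = vehicle wells and 100% = reference inhibitor wells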
# GDH-TPI counter-2: GDH-TPI coupling enzyme inhibitors, artefact control for M. tuberculosis FBA inhibitor project, biochemical, fluorescence, high throughput; AID 652141, 2013; GDH-TPI coupled enzyme counterscreen; shares compounds with Mtb FBA inh; inhibition, % at 1 µM; 81% of 5,600 active; in the data active means inhibition above about 10%
# An asterisk follows results filed as active; ? = inconclusive; nt = no result shown; + = active, no number. The list is not random: actives were taken first. Their share in the collection is about 6.6%. Unless noted, no stated cut-off is given here; in the data, active means inhibition above about 30%; inconclusive means no clear call, values can overlap the other calls; inactive means below that.
SMILES,Bead autofluor,BoNT-A LC inh2,Mtb FBA inh,GDH-TPI counter-1,BoNT-F LC inh,Anthrax LF prot,Mtb FBA confirm,GDH-TPI counter-2
COc1cc(/C=C/C(=O)Nc2ccncc2)cc(OC)c1OC,2469,0,38*,17,-5,-2,74*,66*
CCCn1nnnc1NCc1ccc(C(C)C)cc1,3627,-1,0,1,3,-5,nt,nt
Cc1cccc(NC(=O)COc2ccc3c(c2)CCC3)n1,4094,4,4,7,13,-5,nt,nt
O=C(COC(=O)c1ccccc1NCCO)NNC(=O)c1cccs1,?,0,60*,6,5,1,+,+
CN(CCc1ccccn1)C(=O)CCC1CCCN(C(=O)NC2CCCCC2)C1 (centres undefined),4213,0,-2,-5,-2,-1,nt,nt
O=C1NC[C@@H](CCCCN2C[C@H](Cc3ccc(O)cc3)N(CC3CCCCC3)C(=O)C2=O)N(CC2CCCCC2)C1=O,4907,1,nt,nt,-4,-1,nt,nt
CCOP(=O)(OCC)c1nc(-c2ccccc2)oc1NCc1ccccc1,2460,-1,82*,8,-1,0,24,13*
COc1ccc(C2C(=O)N(C3CCCCC3)CC(=O)N2C2CCCCC2)cc1 (centres undefined),9530,0,-1,-5,-4,-4,nt,nt
CCN1CCN(CCNC(=O)C2CCCN(Cc3nc(-c4cccc(Cl)c4)oc3C)C2)CC1 (centres undefined),5956,-1,-1,-1,-9,-8,nt,nt
CCOC(=O)c1oc2nc(C)c3c(c2c1N)CC(C)(C)OC3,3545,1,34*,1,27,2,100*,75*
O=C(O)c1ccccc1C(=O)Nc1ccc(Oc2ccccc2)cc1,5944,1,1,4,5,4,nt,nt
COc1ccc2oc(-c3ccccc3)cc(=O)c2c1,5457,0,79*,12,-2,-10,134*,100*
COC(=O)C1=C(C)NC(C)=C(C(=O)OC)C1c1ccc(OC(=O)c2oc3ccccc3c2C)c(OC)c1,2768,0,2,10,-2,-2,nt,nt
N#C/C(=C\Nc1ccc2cn[nH]c2c1)c1nc(-c2ccccc2)cs1,4094,0,1,-3,1,-1,nt,nt
Cc1c(C)c2c(OCC(=O)N3CCC(C(=O)NCC(C)C)CC3)cc3c(c2oc1=O)CCC(C)(C)O3,3890,2,51*,8,-1,-4,-4,0
CC1CCN(CC(=O)N2CCN(c3ccccc3)CC2)CC1,3399,1,2,-4,21,-8,nt,nt
Cc1c(OC(C)C(=O)NCCCN2CCOCC2)ccc2c3c(c(=O)oc12)CCCC3 (centres undefined),5373,-1,27*,0,3,2,48*,38*
S=C1SCN(CCc2ccccc2)CN1CCc1ccccc1,2783,1,3,11,-8,-1,nt,nt
CC(C)NC(=O)C1(C)Cc2c(-c3ccc(N(C)C)cc3)ccnc2O1 (centres undefined),4080,0,38*,12,-8,-6,+,+
CCC1Oc2ccc(C)cc2N(CC(=O)NCC2CCCO2)C1=O (centres undefined),5167,0,0,-5,2,0,nt,nt
C[C@H](O)[C@@H]1C(=O)N2CCc3c([nH]c4ccccc34)[C@@H]2C[C@@H]1N(C)C(=O)Nc1cccc2ccccc12,6058,1,74*,nt,-2,1,27,24*
Cc1ccc(-c2cc(C(=O)OCC(=O)NC3CC3)c3ccccc3n2)cc1,5035,4,37*,9,5,-1,95*,81*
O=C(NC12CC3CC(CC(C3)C1)C2)C1CCCN1C(=O)NC1CCCCC1 (centres undefined),3667,1,1,1,-3,-4,nt,nt
CCc1cc(=O)oc2cc(OC3CCCCC3=O)ccc12 (centres undefined),3915,-2,53*,7,-17,0,192*,164*
CC12CCC(C(=O)N(NC(=O)c3cc(Cl)ccc3O)C1=O)C2(C)C (centres undefined),?,0,44*,6,15,-6,0,-7
SMILES,Bead autofluor,BoNT-A LC inh2,Mtb FBA inh,GDH-TPI counter-1,BoNT-F LC inh,Anthrax LF prot,Mtb FBA confirm,GDH-TPI counter-2
CC(c1ccco1)N(C(=O)c1cccc(S(=O)(=O)N(C)C)c1)c1ccccn1 (centres undefined),2954,-1,2,2,-4,-3,nt,nt
CCOc1ccc(-c2nc(CCl)cs2)cc1OC,4362,-1,46*,2,-5,-5,41*,19*
Cc1c(O)ccc2c(CN3CCN(Cc4ccccc4)CC3)cc(=O)oc12,3544,-2,36*,4,6,16,+,+
Cc1nc(-c2cccc3ccccc23)ccc1C(=O)O,2020,0,41*,8,0,1,75*,67*
Cc1cc(=O)oc2cc(OCC(=O)N3CCN(C(=O)c4ccco4)CC3)ccc12,4514,-1,27*,-1,1,-1,79*,68*
COc1ccc(-c2nc(C#N)c(NCCc3ccccc3)o2)cc1OC,3569,-2,102*,20,-8,-10,+,+
O=[N+]([O-])c1ccccc1S(=O)(=O)Nc1ccc(-c2ccc(N3CCOCC3)nn2)cc1,5954,1,53*,15,-3,-2,+,+
COc1cccc(CNC(=O)CCC2CCCN(c3cc(C)nc(N4CCCC4)n3)C2)c1 (centres undefined),4570,-1,1,2,-4,-7,nt,nt
CN1CCN(c2ccc(CNC(=O)C3Cc4c(-c5ccc6c(c5)OCO6)ccnc4O3)cc2)CC1 (centres undefined),3567,0,23,-6,8,-5,nt,nt
CCn1c(=O)n(CC)c2cc(S(=O)(=O)N3CCCCC3)c(C)cc21,10905,0,3,-1,-4,-6,nt,nt
C/C(=N/Nc1ncc(Br)cn1)c1ccc(Br)cc1,3651,1,0,7,33,5,nt,nt
Cc1cc(=O)oc2cc(OCC(=O)N3c4ccccc4NC(=O)C3(C)C)ccc12,3779,0,34*,15,2,0,107*,87*
Cc1c(CCC(=O)NCC(=O)NCC(=O)O)c(=O)oc2cc3oc4c(c3cc12)CCCC4,3640,1,35*,21,12,8,-3,-4
S=C(Nc1cccc2ccccc12)NC1CCCCC1,4780,-1,3,-2,-3,1,nt,nt
